Active and inactive are the calls of the source. The calls were made as follows: active = hit-call score of the fitted dose curve at least 0.9, where 1 is the maximum; inactive = score below 0.9.
Legend:
[1] = ATG_CRE_CIS: Attagene CIS-FACTORIAL HepG2 Assay for human cAMP Responsive Element (CRE) binding protein 3 (AID 2282926); conditions: HepG2 CRE cis-reporter, Attagene multiplexed mRNA; actives raise or lower the signal
Summary of the method: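 Multiplexed transcription-unit reporters transfected into HepG2; 24 h dosing; RT-PCR/capillary electrophoresis fluorescence read-out; bidirectional fit vs DMSO.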

[2] = target: CCAAT/enhancer-binding protein beta (Homo sapiens) (UniProt P17676); assay: ATG_C_EBP_CIS: Attagene CIS-FACTORIAL HepG2 Assay for human CCAAT/Enhancer Binding Protein (C/EBP) beta (AID 2282927); conditions: HepG2 Attagene cis-factorial transcription factor reporter; actives raise or lower the signal
CCAAT/enhancer-binding protein beta (Homo sapiens), sequence (P17676 whole entry, looked up, the tested form may be a part): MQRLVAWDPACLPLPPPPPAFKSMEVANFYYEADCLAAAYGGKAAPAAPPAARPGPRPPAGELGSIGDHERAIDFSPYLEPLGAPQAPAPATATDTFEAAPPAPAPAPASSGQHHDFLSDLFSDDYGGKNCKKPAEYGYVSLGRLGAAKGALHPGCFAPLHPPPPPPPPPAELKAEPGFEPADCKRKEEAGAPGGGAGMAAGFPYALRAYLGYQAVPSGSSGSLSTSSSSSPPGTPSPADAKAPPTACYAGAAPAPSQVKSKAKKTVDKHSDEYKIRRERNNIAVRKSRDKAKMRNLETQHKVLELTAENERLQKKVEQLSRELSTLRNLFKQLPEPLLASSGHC
Summary of the method: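 Chemical-treated HepG2 cells (24 h) bearing cis-regulated reporter constructs were processed for total RNA, then reverse transcription, PCR amplification, fluorescent primer extension and fragment analysis; gain- and loss-of-signal were fitted against DMSO.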

[3] = ATG_CMV_CIS: Attagene CIS-FACTORIAL HepG2 Assay for human CMV (Internal Marker) (AID 2282928); conditions: HepG2 CMV promoter reporter, transcription factor profiling; actives raise or lower the signal;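 also: endpoint acts as a background internal control marker rather than a target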
Summary of the method: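 HepG2 cells transiently transfected with multiple cis-regulated reporter units; 24 h compound exposure. Reporter mRNA quantified by RT-PCR, 6-FAM primer-extension labeling, HpaI digestion and capillary electrophoresis; bidirectional fitting against DMSO baseline.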

[4] = target: Aryl hydrocarbon receptor (Homo sapiens) (UniProt P35869); assay: ATG_Ahr_CIS: Attagene CIS-FACTORIAL HepG2 Assay for human Aryl Hydrocarbon Receptor (Ahr) (AID 2282930); conditions: HepG2 AhR cis-factorial reporter transcription; actives raise or lower the signal
Aryl hydrocarbon receptor (Homo sapiens), sequence (P35869 whole entry, looked up): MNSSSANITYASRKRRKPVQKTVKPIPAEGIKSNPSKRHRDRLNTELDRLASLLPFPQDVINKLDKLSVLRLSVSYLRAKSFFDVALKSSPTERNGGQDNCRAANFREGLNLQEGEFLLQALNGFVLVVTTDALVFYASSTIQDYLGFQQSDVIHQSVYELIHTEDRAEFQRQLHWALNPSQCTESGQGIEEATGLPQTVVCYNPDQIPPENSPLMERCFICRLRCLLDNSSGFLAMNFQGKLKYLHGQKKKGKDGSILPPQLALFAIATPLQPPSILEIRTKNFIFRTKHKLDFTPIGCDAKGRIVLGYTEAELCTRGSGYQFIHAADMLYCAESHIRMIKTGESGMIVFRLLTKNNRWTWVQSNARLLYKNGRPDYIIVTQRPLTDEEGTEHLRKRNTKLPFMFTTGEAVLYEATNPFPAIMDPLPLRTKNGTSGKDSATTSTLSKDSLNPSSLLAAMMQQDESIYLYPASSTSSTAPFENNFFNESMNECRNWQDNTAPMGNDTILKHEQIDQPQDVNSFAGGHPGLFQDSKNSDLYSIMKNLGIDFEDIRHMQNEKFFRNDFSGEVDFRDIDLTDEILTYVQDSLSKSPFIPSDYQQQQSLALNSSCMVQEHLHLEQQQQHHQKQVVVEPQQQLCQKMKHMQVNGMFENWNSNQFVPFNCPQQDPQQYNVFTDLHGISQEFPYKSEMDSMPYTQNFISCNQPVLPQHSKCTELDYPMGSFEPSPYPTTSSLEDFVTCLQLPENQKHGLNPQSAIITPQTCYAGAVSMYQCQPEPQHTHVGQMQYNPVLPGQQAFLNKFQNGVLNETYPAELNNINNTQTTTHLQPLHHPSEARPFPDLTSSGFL
Summary of the method: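 Following 24 h of chemical dosing, transfected HepG2 liver cells with cis-driven reporter units were lysed for RNA; reporter mRNA was quantified via RT-PCR and capillary electrophoresis, and responses fitted bidirectionally from DMSO.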

[5] = ATG_AP_1_CIS: Attagene CIS-FACTORIAL HepG2 Assay for human Activator Protein 1 (AP-1) (AID 2282931); conditions: HepG2 Attagene cis-factorial AP-1 reporter mRNA; actives raise or lower the signal
Summary of the method: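 Transient MRTU transfection of HepG2 → 24 h chemical treatment → RNA isolation, RT-PCR, 6-FAM labelling, HpaI digest → capillary electrophoresis. Fit: bidirectional, DMSO negative control.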

[6] = ATG_AP_2_CIS: Attagene CIS-FACTORIAL HepG2 Assay for human Activator Protein 2 (AP-2) (AID 2282932); conditions: HepG2 AP-2 cis-reporter, Attagene transcription factor profiling; actives raise or lower the signal
Summary of the method: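 Bidirectional curve fitting against DMSO was applied to reporter mRNA signals from HepG2 cells 24 h after dosing. Cis-promoter reporter units, transiently transfected, were read by RT-PCR plus capillary electrophoresis.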

[7] = target: Transcription factor E2F1 (Homo sapiens) (UniProt Q01094); assay: ATG_E2F_CIS: Attagene CIS-FACTORIAL HepG2 Assay for human E2F Transcription Factor 1 (AID 2282935); conditions: HepG2 Attagene cis-reporter, E2F reporter RNA transcripts; actives raise or lower the signal
Transcription factor E2F1 (Homo sapiens), sequence (Q01094 whole entry, looked up): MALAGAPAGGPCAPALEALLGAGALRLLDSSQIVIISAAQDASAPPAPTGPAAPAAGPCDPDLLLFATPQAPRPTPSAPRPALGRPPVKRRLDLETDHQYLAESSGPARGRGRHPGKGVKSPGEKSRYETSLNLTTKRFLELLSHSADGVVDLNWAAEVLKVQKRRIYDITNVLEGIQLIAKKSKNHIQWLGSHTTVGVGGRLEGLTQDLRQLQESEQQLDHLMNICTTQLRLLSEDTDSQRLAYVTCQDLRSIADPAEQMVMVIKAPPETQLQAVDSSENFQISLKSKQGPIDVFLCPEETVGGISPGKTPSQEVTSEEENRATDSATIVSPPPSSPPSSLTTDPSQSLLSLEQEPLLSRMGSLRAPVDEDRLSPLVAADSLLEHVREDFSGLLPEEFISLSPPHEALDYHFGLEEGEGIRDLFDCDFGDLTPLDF
Summary of the method: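 Multiplexed cis-reporter assay: HepG2, transient transfection, 24 h dosing, mRNA quantitation by labeled RT-PCR and CE.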

[8] = ATG_E_Box_CIS: Attagene CIS-FACTORIAL HepG2 Assay for human Enhancer Box (E-box) (AID 2282936); conditions: HepG2 E-box cis-reporter transcription, actives raise or lower the signal
Summary of the method: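 Multiplexed CIS reporter system in transiently transfected HepG2 cells measures native transcription factor activity. Reporter RNA after 24 h exposure is profiled by RT-PCR-capillary electrophoresis.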

[9] = ATG_M_61_CIS: Attagene CIS-FACTORIAL HepG2 Assay for M61 Transcription Factor (Internal Marker) (AID 2282937); conditions: HepG2 Attagene CIS-FACTORIAL M61 internal marker reporter; actives raise or lower the signal
Summary of the method: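 Human liver HepG2, transient MRTU transfection (cis promoter elements), 24 h compound. Total RNA → oligo(dT) RT → PCR → FAM label → HpaI → CE. Internal background marker; bidirectional fitting, DMSO = baseline.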

[10] = ATG_EGR_CIS: Attagene CIS-FACTORIAL HepG2 Assay for human Early Growth Response 1 (EGR1) (AID 2282938); conditions: HepG2 Attagene CIS-FACTORIAL EGR reporter mRNA; actives raise or lower the signal
Summary of the method: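 Transient transfection of human HepG2 with multiple cis-regulated reporter units, chemical exposure 24 h, total RNA isolated. Reverse transcription, PCR, fluorescent labelling and capillary electrophoresis quantify reporter transcripts; activity fitted bidirectionally against DMSO.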

[11] = ATG_M_19_CIS: Attagene CIS-FACTORIAL HepG2 Assay for M19 Transcription Factor (Internal Marker) (AID 2282939); conditions: HepG2 Attagene CIS-FACTORIAL M19 internal marker reporter; actives raise or lower the signal
Summary of the method: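 Background-control endpoint from a multiplexed HepG2 reporter panel. Cells carrying cis-regulated reporter constructs are treated 24 h, then reporter transcripts are amplified, fluorescently labelled and sized by capillary electrophoresis. DMSO defines baseline.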

[12] = ATG_ERE_CIS: Attagene CIS-FACTORIAL HepG2 Assay for Estrogen Response Element (ERE) (AID 2282940); conditions: HepG2 ERE cis-reporter, Attagene RNA transcript; actives raise or lower the signal
Summary of the method: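 Cells used were human hepatoma HepG2, transfected with multiple reporter transcription units under cis-regulatory promoters. Reporter mRNA, read 24 h post-dosing via fluorescent RT-PCR products on capillary electrophoresis, was fitted bidirectionally relative to DMSO.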

[13] = ATG_Ets_CIS: Attagene CIS-FACTORIAL HepG2 Assay for human Erythroblast Transformation Specific (ETS) (AID 2282941); conditions: HepG2 ETS cis-reporter transcription, actives raise or lower the signal
Summary of the method: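 HepG2 cells transiently transfected with cis-promoter reporter transcription units were dosed for 24 h; reporter mRNA was measured by RT-PCR, 6-FAM primer extension, HpaI digestion and capillary electrophoresis, with bidirectional fitting against DMSO baseline.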

[14] = target: Hepatocyte nuclear factor 3-beta (Homo sapiens) (UniProt Q9Y261); assay: ATG_FoxA2_CIS: Attagene CIS-FACTORIAL HepG2 Assay for human Forkhead box A2 (FOXA2) (AID 2282942); conditions: HepG2 cis-reporter transcription factor activity, 24 h; actives raise or lower the signal
Hepatocyte nuclear factor 3-beta (Homo sapiens), sequence (Q9Y261 whole entry, looked up): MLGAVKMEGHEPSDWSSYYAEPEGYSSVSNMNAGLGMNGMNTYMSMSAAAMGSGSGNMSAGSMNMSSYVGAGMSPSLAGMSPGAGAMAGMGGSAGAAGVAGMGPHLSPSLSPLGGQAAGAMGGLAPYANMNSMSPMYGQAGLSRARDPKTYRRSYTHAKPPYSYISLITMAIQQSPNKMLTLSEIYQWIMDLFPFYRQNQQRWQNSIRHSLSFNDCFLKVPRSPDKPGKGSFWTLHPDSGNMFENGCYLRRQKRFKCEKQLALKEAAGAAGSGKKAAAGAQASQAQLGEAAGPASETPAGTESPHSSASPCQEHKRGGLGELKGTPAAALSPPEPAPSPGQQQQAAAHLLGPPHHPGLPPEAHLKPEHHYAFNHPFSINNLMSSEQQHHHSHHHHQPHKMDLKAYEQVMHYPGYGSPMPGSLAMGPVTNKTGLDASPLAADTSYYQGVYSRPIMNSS
Summary of the method: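 Transient MRTU transfection of HepG2 liver cells; 24 h treatment; total RNA → oligo(dT) RT → PCR → FAM primer extension → HpaI cut → CE. Bidirectional fit vs DMSO.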

[15] = ATG_FoxO_CIS: Attagene CIS-FACTORIAL HepG2 Assay for human Forkhead box O (FoxO) (AID 2282943); conditions: HepG2 Attagene cis-reporter, FoxO element, mRNA; actives raise or lower the signal
Summary of the method: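 24 h chemical exposure, HepG2 with transient cis-MRTU transfection. RNA extraction, oligo(dT) RT, reporter-specific PCR, primer-extension labelling, HpaI digestion, CE fragment analysis; bidirectional fit, DMSO baseline.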

[16] = ATG_GATA_CIS: Attagene CIS-FACTORIAL HepG2 Assay for human GATA Binding Protein (AID 2282944); conditions: HepG2 GATA cis-element reporter, Attagene multiplex mRNA; actives raise or lower the signal
Summary of the method: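 Endogenous transcription factor activity was captured through cis-promoter-driven reporters in transfected HepG2 cells. After 24 h exposure, reporter transcripts were quantified by RT-PCR with fluorescent capillary electrophoresis, and responses fitted both directions against DMSO.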

[17] = ATG_BRE_CIS: Attagene CIS-FACTORIAL HepG2 Assay for human Bone Morphogenetic Protein (BMP) Response Element (BRE) (AID 2282933); conditions: HepG2 BMP response element reporter, Attagene transcription factor profiling; actives raise or lower the signal
Summary of the method: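 Endogenous transcription factor activity at a BMP response element was monitored in transfected HepG2 cells 24 h after dosing. Fluorescent RT-PCR products were resolved by capillary electrophoresis, and activity was fitted in both directions versus DMSO.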

[18] = target: Retinoic acid receptor alpha (Homo sapiens) (UniProt P10276); assay: ATG_DR5_RAR_CIS: Attagene CIS-FACTORIAL HepG2 Assay for human Retinoic Acid Receptor Alpha (RARE), DR5 submotif (AID 2282934); conditions: HepG2 Attagene cis-factorial RARE DR5 reporter, mRNA; actives raise or lower the signal
Retinoic acid receptor alpha (Homo sapiens), sequence (P10276 whole entry, looked up): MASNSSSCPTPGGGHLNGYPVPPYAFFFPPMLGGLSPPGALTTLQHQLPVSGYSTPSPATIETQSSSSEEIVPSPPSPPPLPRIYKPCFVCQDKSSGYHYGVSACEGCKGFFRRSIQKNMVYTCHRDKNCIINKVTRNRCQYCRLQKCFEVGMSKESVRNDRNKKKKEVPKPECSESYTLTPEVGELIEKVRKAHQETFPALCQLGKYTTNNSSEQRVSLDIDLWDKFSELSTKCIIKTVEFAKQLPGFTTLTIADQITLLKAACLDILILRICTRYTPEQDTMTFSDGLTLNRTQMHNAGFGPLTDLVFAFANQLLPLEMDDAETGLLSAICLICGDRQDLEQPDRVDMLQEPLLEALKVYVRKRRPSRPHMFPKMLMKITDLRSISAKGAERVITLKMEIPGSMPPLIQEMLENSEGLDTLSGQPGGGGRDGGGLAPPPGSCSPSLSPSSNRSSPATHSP
Summary of the method: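 Transfected HepG2 reporter cells are exposed to chemicals for 24 h. Then RNA is extracted and the DR5 element reporter transcript is measured by RT-PCR and capillary electrophoresis, with bidirectional curve fitting relative to DMSO.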

Measured: outcome

CC(C)OB(OC(C)C)OC(C)C
not listed: [17] | [18]
inactive: all other assays above

Cc1cccc(O)c1
not listed: [5] | [18]
inactive: all other assays above

NC(N)=S
not listed: [17] | [18]
inactive: all other assays above

CCCCOCCOC(=O)c1ccccc1C(=O)OCCOCCCC
not listed: [4]
inactive: all other assays above

O=C1CCCCCCCCCCCC(=O)OCCO1
not listed: [6] | [18]
inactive: all other assays above

CCCCC1CCCCC(=O)O1 (stereo not given)
not listed: [5] | [8] | [13] | [16]
inactive: all other assays above

CC(=O)C1C(=O)C=C(C)OC1=O (stereo not given)
not listed: [4] | [13] | [17]
inactive: all other assays above

NS(=O)(=O)c1cc(C(=O)O)c(NCc2ccco2)cc1Cl
not listed: [6] | [14] | [17]
inactive: all other assays above
